Data from ChEMBL document CHEMBL1201862, “PubChem BioAssay data set” (2004).
Among all 400,000 compounds or so, about 2,100 (0.53%) were called active. Another 14% or so got no clear call; they are omitted. No rule for the calls is given here. Only a selection was taken, and actives are over-represented in it overall.

Biological target: Ataxin-2 (Homo sapiens) (UniProt Q99700)
Assay: qHTS for Inhibitors of ATXN expression.
Type: functional

Ataxin-2 (Homo sapiens), sequence (Q99700 whole entry): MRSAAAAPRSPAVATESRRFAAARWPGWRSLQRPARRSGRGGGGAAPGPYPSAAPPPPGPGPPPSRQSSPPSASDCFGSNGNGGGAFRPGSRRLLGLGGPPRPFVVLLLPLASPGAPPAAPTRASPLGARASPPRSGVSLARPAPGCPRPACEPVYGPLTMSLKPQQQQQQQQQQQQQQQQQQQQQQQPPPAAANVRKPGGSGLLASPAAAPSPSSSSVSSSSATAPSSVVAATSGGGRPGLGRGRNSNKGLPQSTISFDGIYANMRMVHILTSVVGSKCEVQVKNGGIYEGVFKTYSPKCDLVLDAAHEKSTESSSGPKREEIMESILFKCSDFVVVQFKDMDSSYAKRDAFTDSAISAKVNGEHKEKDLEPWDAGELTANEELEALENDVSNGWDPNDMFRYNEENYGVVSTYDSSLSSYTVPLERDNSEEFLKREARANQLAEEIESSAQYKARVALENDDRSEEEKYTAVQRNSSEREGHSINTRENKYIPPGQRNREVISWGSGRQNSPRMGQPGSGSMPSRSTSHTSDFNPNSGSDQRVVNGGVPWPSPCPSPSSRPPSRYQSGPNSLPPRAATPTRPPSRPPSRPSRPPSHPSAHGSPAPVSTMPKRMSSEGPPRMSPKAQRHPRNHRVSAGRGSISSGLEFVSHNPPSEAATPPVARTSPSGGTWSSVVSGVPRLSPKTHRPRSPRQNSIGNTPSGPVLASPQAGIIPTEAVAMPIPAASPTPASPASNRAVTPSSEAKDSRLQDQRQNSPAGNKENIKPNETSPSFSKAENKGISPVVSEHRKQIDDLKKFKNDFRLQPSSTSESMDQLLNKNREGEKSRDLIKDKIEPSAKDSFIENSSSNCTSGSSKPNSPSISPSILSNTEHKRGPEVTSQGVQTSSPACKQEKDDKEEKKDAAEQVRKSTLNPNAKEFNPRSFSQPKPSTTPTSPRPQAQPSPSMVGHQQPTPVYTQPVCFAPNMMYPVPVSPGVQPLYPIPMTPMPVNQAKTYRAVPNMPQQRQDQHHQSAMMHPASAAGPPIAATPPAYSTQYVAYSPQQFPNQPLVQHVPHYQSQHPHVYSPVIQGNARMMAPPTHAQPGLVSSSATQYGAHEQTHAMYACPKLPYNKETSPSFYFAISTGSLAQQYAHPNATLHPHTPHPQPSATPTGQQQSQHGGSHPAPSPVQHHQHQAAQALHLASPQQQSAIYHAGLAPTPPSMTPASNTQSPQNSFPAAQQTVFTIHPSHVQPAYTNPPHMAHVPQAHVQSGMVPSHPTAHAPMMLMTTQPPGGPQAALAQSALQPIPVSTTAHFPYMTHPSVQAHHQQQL

| SMILES | Potency |
| --- | --- |
| O=C(Nc1ccc(Nc2ccncc2)cc1)c1ccc(Nc2ccnc3ccc([N+](=O)[O-])cc23)cc1[N+](=O)[O-] | 39.8 µM (active) |
| CC1(Cc2ccccc2OC(F)(F)F)C(=O)Nc2ccc(-c3ccsc3)cc21 (centres undefined) | 39.8 µM (active) |
| CCC(=O)Oc1ccc2c(c1)OC1(OC(C)=O)OC(C)CC1=C2C (centres undefined) | inactive |
| Clc1ccc(-n2nnnc2Sc2ncnc3sccc23)cc1 | 20 µM (active) |
| CCS(=O)(=O)Nc1cc2c3c(c1)CCC(=O)N3CCC2 | inactive |
| COc1ccc(Br)cc1CN(C)CC(=O)NCc1ccc(F)cc1 | inactive |
| CS(=O)(=O)c1ccc([S+]([O-])CC(=O)OCc2ccccc2)c([N+](=O)[O-])c1 (centres undefined) | 26.7 µM (active) |
| CCCN(CCC)S(=O)(=O)c1ccc(C(=O)OCCN2C(=O)c3cccc4c(N5CCOCC5)ccc(c34)C2=O)cc1 | inactive |
| C/C(=N\NC(=O)C1=NNC(=O)C1C)c1cccs1 (centres undefined) | inactive |
| O=S(=O)(c1ccc(SCCOc2ccccc2)nc1)N1CCCC1 | inactive |
| CC(=O)Nc1ccc(CN2CCN(C3CCCCC3)C(CCO)C2)cc1 (centres undefined) | inactive |
| COCCN(CCOC)Cc1c(O)ccc2c1O/C(=C\c1ccc(C)o1)C2=O | inactive |
| Cc1ccc(C(=O)Nc2nc(C(N)Cc3ccc(C(F)(F)F)cc3)cs2)cc1 (centres undefined) | 39.8 µM (active) |
| Cc1ccc(Cc2c(-c3ccco3)nc3ccc(Cl)cn23)cc1 | 25.1 µM (active) |
| C=CCn1c2ccccc2c(=O)c2cc(C#CC[C@@H](C)O)ccc21 | inactive |
| O=C(Oc1ccc2c(-c3ccccc3)cc(=O)oc2c1)c1cccs1 | inactive |
| CCCCCCCCN1C(=O)[C@H](CC(=O)NCC2CCCCC2)C[C@@]2(C(=O)OC)CCCCC=C12 | 25.1 µM (active) |
| COc1ccc([N+](=O)[O-])cc1C(=O)Nc1ccc(Cc2ccncc2)cc1 | inactive |
| COc1ccc(Cn2c(C(=O)O)c(CNCc3ccc(C)o3)c3ccc(C)cc32)cc1 | 17.8 µM (active) |
| Cc1cccn2c(=O)c3cc(C(=O)NCC4CCCO4)c(=N)n(Cc4ccc(F)cc4)c3nc12 (centres undefined) | inactive |
| COc1ccc(OC)c(/N=C/c2c(O)oc3ccccc3c2=O)c1 | inactive |
| COc1ccc(Cl)cc1NC(=O)C(OC)c1ccccc1 (centres undefined) | inactive |
| CCCCOCCCNC(=O)C[C@@H]1C[C@@]2(C(=O)OC)CCCCC=C2N(CCC2=CCCCC2)C1=O | 35.5 µM (active) |
| CC(=O)Nc1scc(C)c1-c1nc2ccccc2s1 | inactive |
| CCOC(=O)c1ccc(NC(=O)N2C3CCCC2CC(NC(C)=O)C3)cc1 (centres undefined) | inactive |

| SMILES | Potency |
| --- | --- |
| Cc1ccc(C(=O)COC(=O)CCC(=O)NC2CCCCC2)cc1[N+](=O)[O-] | inactive |
| COC(=O)C=C1CCC2C3CCC4=CC(=O)C(Br)CC4(C)C3C(=O)CC12C (centres undefined) | 31.6 µM (active) |
| CC(C)Cn1c(N)c(C(=O)COC(=O)c2cccnc2Cl)c(=O)n(C)c1=O | inactive |
| CC(C)OCCCn1c(-c2ccco2)nc2nc3ccccc3nc21 | inactive |
| CCN(CC)CCCNc1cc(C)c(C#N)c2nc3ccccc3n12 | inactive |
| COc1cc(/C=N/NC(=O)CCC(=O)Nc2ccc(F)cc2)ccc1O | inactive |
| O=S(=O)([N-]c1nc2ccccc2nc1-[n+]1ccn(Cc2ccccc2)c1)c1ccc(Br)cc1 | inactive |
| Cn1c(N)c(C(=O)CN2CCc3ccccc3C2)c(=O)n(C)c1=O | inactive |
| Cc1ccc(-c2nnn(CC(=O)N(c3cccc(F)c3)C(C(=O)NC(C)(C)C)c3ccco3)n2)o1 (centres undefined) | inactive |
| Cc1ccc(/N=c2\oc3cc(O)ccc3cc2C(N)=O)cc1 | inactive |
| O=S(=O)(c1cc(Cl)ccc1Cl)N1CCN(c2ccccn2)CC1 | inactive |
| CCCCn1c(=N)n(CC(=O)c2ccc(Br)s2)c2ccccc21 | 39.8 µM (active) |
| CC1Nc2ccccc2C(=O)N1NS(C)(=O)=O (centres undefined) | inactive |
| Cc1c(C)c2cc(Cl)c(O)c(CN(C)C)c2oc1=O | inactive |
| N#Cc1ccccc1Cn1cc(/C=C/[N+](=O)[O-])c2ccccc21 | 29.9 µM (active) |
| CC(NC(=O)OC(C)(C)C)C(=O)Oc1cc2oc(=O)cc(-c3ccccc3)c2cc1Cl (centres undefined) | inactive |
| COCCCn1c(C(=O)NC2CCCCC2)cc2c(=O)n3cccc(C)c3nc21 | inactive |
| CCNc1cccc2c1C(=O)N(C)C2=O | inactive |
| Cc1ccc(C2C=C(c3ccccc3)Nc3ncnn32)cc1 (centres undefined) | inactive |
| O=C1N=C(N2CCN(c3ccccc3)CC2)S/C1=C/c1ccco1 | inactive |
| COc1ccc(/C=N/NC(=O)c2sccc2C)c2ccccc12 | inactive |
| CC1(C)CC(=O)c2cnc(N3CCc4ccccc43)nc2C1 | inactive |
| COc1ccccc1NC(=O)CCC(=O)OC(C)C(=O)c1ccccc1 (centres undefined) | inactive |
| Cc1cc(NC(=O)CN(C)S(=O)(=O)c2ccc3c(c2)CCCC(=O)N3)ccc1Br | 31.6 µM (active) |
| Cc1ccc(S(=O)(=O)[N-]c2nc3ccccc3nc2-[n+]2ccn(Cc3ccccc3)c2)cc1 | inactive |

| SMILES | Potency |
| --- | --- |
| COc1ccccc1CNC(=O)Nc1nc(C(N)CCc2ccccc2)cs1 (centres undefined) | 39.8 µM (active) |
| COc1ccc(-c2nn(-c3ccccc3)cc2/C=N/N=C(N)N)cc1OC | 39.8 µM (active) |
| N=c1oc2ccccc2cc1-c1nc(-c2ccccc2)cs1 | inactive |
| CCOc1cc(/C=C2\C(=N)N3N=C(CC(=O)N4CCCCC4)SC3=NC2=O)ccc1O | inactive |
| COc1ccc(OCCC(=O)NCCN2CCOCC2)cc1 | inactive |
| O/N=C1\CCCc2ccc3ccccc3c21 | inactive |
| OC1=C2C(=Nc3ccccc3SC2c2ccc(C(F)(F)F)cc2)c2ccccc21 (centres undefined) | 31.6 µM (active) |
| CNC(=O)c1cc(NC(=O)CCn2nc(-c3ccccc3)c3ccccc3c2=O)ccc1OC | inactive |
| CCOc1cccc(/C=N/NC(=O)CC2C(=O)NN=C2C)c1O (centres undefined) | inactive |
| O=C(Nc1ccc(Cl)c(S(=O)(=O)N2CCOCC2)c1)c1ccc(OCC2CCCO2)cc1 (centres undefined) | 11.2 µM (active) |
| COc1ccc2c(c1)/C(=C\c1cccc(/C=C3/C(=O)Nc4ccc(OC)cc43)n1)C(=O)N2 | 0.891 µM (active) |
| CCc1ccc(OCCSc2nc3ccccc3n2CCC(=O)O)cc1 | inactive |
| Cc1ccc(-c2nc3cc(Br)cnc3nc2-c2ccc(C)cc2)cc1 | inactive |
| O=C(CN1C(=O)/C(=C/c2ccccc2F)Oc2ccccc21)N1CCN(c2ccccn2)CC1 | inactive |
| COc1ccc(-c2c(C)c3ccc(O)cc3oc2=O)cc1 | inactive |
| COc1ccc(OC)c2cc3ccccc3cc12 | 17.8 µM (active) |
| CCn1c(=O)c(C(=O)Nc2ccc(C)cc2)c(O)c2ccccc21 | inactive |
| CN1C(=O)c2ccc(N3CCCC3)cc2C1=O | inactive |
| CCCN1C/C(=C/c2cccc([N+](=O)[O-])c2)C(=O)/C(=C/c2cccc([N+](=O)[O-])c2)C1 | 4.47 µM (active) |
| Cc1ccccc1N1CC(c2nc3ccccc3n2CCC2CCCCC2)CC1=O (centres undefined) | 35.5 µM (active) |
| CCOc1ccc(C(CC(=O)O)NC(=O)C(c2ccccc2)c2ccccc2)cc1OC (centres undefined) | inactive |
| CC(=O)N1N=C2c3ccccc3CCC2C1c1ccc(F)cc1 (centres undefined) | inactive |
| Cc1ccnc(N2C(=O)c3cccc4c([N+](=O)[O-])ccc(c34)C2=O)c1 | inactive |
| Cc1ccc2nc3c(cc(C(=O)NCC4CCCO4)c(=N)n3CCCOC(C)C)c(=O)n2c1 (centres undefined) | inactive |
| COc1cc(/C=C2\SC(=S)N(NC(=O)c3ccc(O)cc3)C2=O)ccc1O | 12.6 µM (active) |

| SMILES | Potency |
| --- | --- |
| COc1ccc(C2=CC(c3ccc(Cl)cc3)n3cnnc3N2)cc1OC (centres undefined) | inactive |
| NC(=O)c1ccc(NC(=O)CNC(c2ccccc2)c2ccccc2)cc1 | inactive |
| Cc1ccc(C(=O)NCC(=O)N/N=C/c2cccs2)cc1[N+](=O)[O-] | inactive |
| Cc1cc(C)cc(NC(=O)Nc2ccccc2N2CCCCC2)c1 | inactive |
| O=C(O)c1cccc(N2C(=O)c3cccc4c(Cl)ccc(c34)C2=O)c1 | inactive |
| O=C(CSc1nnc(NC(=O)c2ccccc2[N+](=O)[O-])s1)NC1CCCC1 | inactive |
| CCc1ccccc1S(=O)(=O)Cc1ccc(C(=O)NCCc2ccc(Cl)cc2)o1 | 25.1 µM (active) |
| Cc1ccc(NC(=O)CN(C)C(=O)COC(=O)c2nccnc2N)cc1 | inactive |
| Cc1ccc2nc(N3CCC(C(=O)O)CC3)nc(-c3ccccc3)c2c1 | inactive |
| Cc1cccn2c(=O)c3cc(C(N)=S)c(=N)n(CCCOC(C)C)c3nc12 | inactive |
| O=C(NCc1nc2ccccc2[nH]1)C1=C[C@@H](c2ccc(Br)cc2)C[C@@H](OCCCCO)O1 | 31.6 µM (active) |
| OCCN(CCO)c1nc(N2CCCCC2)c2nc(N(CCO)CCO)nc(N3CCCCC3)c2n1 | inactive |
| Cc1cc2nc3c(=O)n(C4CCCCC4)c(=O)[nH]c3nc2cc1N | inactive |
| NC(=O)c1ccsc1NC(=O)Cc1ccc([N+](=O)[O-])cc1 | inactive |
| COc1ccc(-c2nc3c(-c4ccccc4)cnn3cc2C)cc1F | inactive |
| COc1ccc(-c2cc(=O)oc3c(C)c(O)ccc23)cc1 | inactive |
| CC(=O)c1ccc(Nc2cc(C)nc3c(C)cc(C)cc23)cc1 | 29.9 µM (active) |
| COc1cccc2sc(N(CCCN(C)C)C(=O)C(c3ccccc3)c3ccccc3)nc12 | 39.8 µM (active) |
| O=C(O)c1cccc(CSc2nnc(-c3cccnc3)o2)c1 | inactive |
| Nc1ccc2[nH]c(-c3ccc(Cl)cc3)nc2c1 | 31.6 µM (active) |
| COc1ccc(-c2cc(NC=O)c3ncc(-c4cnn(C)c4)n3c2)cc1 | inactive |
| CC(C)(C)C(=O)Nc1ccc2nc(SCc3ccccc3)sc2c1 | 31.6 µM (active) |
| O=C(NCCCN1CCOCC1)/C(=C/c1cccnc1)NC(=O)c1ccccc1 | inactive |
| N#Cc1ccc(C(=O)CSc2nnc(O)n2-c2cccnc2)cc1 | inactive |
